Where “and” joins values, the source holds several entries; their conditions need not be identical. Equal values may be shown once. Inconclusive results are not listed. Calls of active or inactive are those of the source. The call rests on the fitted dose curve; in most records, active means well fitted curve in the direction sought with a large enough effect in the repeat runs; inconclusive means weak or mixed curves; inactive means no such curve, though single readings can be large; an effect the other way counts as inactive or inconclusive.
How the values were obtained:
[1] = A CellTox Green Cytotoxicity Assay to monitor cytotoxicity in HEK293 cells - 40 hour (AID 1224871); further: nearly all actives have a fitted effect of over 45% in size
Summary of the method: (§1)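 Each value comes from one timepoint of a single continuous run in which HEK293 cells with CellTox Green were exposed to compound for up to 40 h at 37 C, dye fluorescence rising with cell death.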

[2] = qHTS RealTime-Glo MT Cell Viability Assay in HEK293 cells - 16 hour (AID 1224872); further: top concentration of the series differs between compounds; nearly all actives have a fitted effect of over 50% in size
Summary of the method: (§2)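 Homogeneous bioluminescent viability format in HEK293 cells (600 cells/well). Following 5 h at 37 C/5% CO2, 23 nL compound was pintooled; the signal was measured repeatedly during 40 h incubation.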

[3] = qHTS RealTime-Glo MT Cell Viability Assay in HepG2 cells - 8 hour (AID 1224873); further: nearly all actives have a fitted effect of over 55% in size
Summary of the method: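 HepG2 cells (600/well) mixed with RealTime-Glo MT reagent, settled 5 h at 37 C/5% CO2 before compound addition. Nonlytic NanoLuc luminescence from viable-cell prosubstrate reduction read repeatedly during 40 h treatment at 37 C.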

[4] = qHTS RealTime-Glo MT Cell Viability Assay in HEK293 cells - 40 hour (AID 1224874); details: RealTime-Glo luminescence; max response: stronger effect = lower value; further: nearly all actives have a fitted effect of over 50% in size
Summary of the method: (§3)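 qHTS format; HEK293 cells with NanoLuc/prosubstrate reagent, 37 C/5% CO2 for 5 h pre-dosing; compounds 23 nL in DMSO; luminescence at each time point reflects viable cells.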

[5] = A CellTox Green Cytotoxicity Assay to monitor cytotoxicity in HEK293 cells - 24 hour (AID 1224875); further: series mostly up to about 77 µM; nearly all actives have a fitted effect of over 45% in size
Summary of the method: as §1

[6] = A CellTox Green Cytotoxicity Assay to monitor cytotoxicity in HepG2 cells - 16 hour (AID 1224876); further: nearly all actives have a fitted effect of over 45% in size
Summary of the method: (§4)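 Continuous culture of HepG2 cells with a membrane-impermeant DNA dye; rising fluorescence marks dead cells. Compound exposure lasted up to 40 h at 37 C, with reads every 8 h from 0 h.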

[7] = qHTS RealTime-Glo MT Cell Viability Assay in HepG2 cells - 32 hour (AID 1224877); further: nearly all actives have a fitted effect of over 55% in size
Summary of the method: (§5)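 Cell number in HepG2 cultures estimated from NanoLuc luminescence generated by metabolic reduction of a prosubstrate by living cells. The homogeneous, nonlytic format allowed repeated reads at 0, 8, 16, 24, 32 and 40 h of compound exposure.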

[8] = A CellTox Green Cytotoxicity Assay to monitor cytotoxicity in HepG2 cells - 24 hour (AID 1224878); further: nearly all actives have a fitted effect of over 45% in size
Summary of the method: as §4

[9] = A CellTox Green Cytotoxicity Assay to monitor cytotoxicity in HepG2 cells - 40 hour (AID 1224879); further: nearly all actives have a fitted effect of over 40% in size
Summary of the method: as §4

[10] = qHTS RealTime-Glo MT Cell Viability Assay in HEK293 cells - 0 hour (AID 1224880)
Summary of the method: as §3

[11] = A CellTox Green Cytotoxicity Assay to monitor cytotoxicity in HEK293 cells - 32 hour (AID 1224881); further: nearly all actives have a fitted effect of over 40% in size
Summary of the method: as §1

[12] = A CellTox Green Cytotoxicity Assay to monitor cytotoxicity in HepG2 cells - 0 hour (AID 1224882); further: nearly all actives have a fitted effect of over 35% in size
Summary of the method: as §4

[13] = A CellTox Green Cytotoxicity Assay to monitor cytotoxicity in HepG2 cells - 32 hour (AID 1224883); further: nearly all actives have a fitted effect of over 50% in size
Summary of the method: as §4

[14] = A CellTox Green Cytotoxicity Assay to monitor cytotoxicity in HEK293 cells - 8 hour (AID 1224884); further: nearly all actives have a fitted effect of over 35% in size
Summary of the method: as §1

[15] = qHTS RealTime-Glo MT Cell Viability Assay in HepG2 cells - 16 hour (AID 1224885); further: nearly all actives have a fitted effect of over 50% in size
Summary of the method: as §5

[16] = qHTS RealTime-Glo MT Cell Viability Assay in HEK293 cells - 24 hour (AID 1224886)
Summary of the method: as §2

[17] = qHTS RealTime-Glo MT Cell Viability Assay in HEK293 cells - 8 hour (AID 1224887)
Summary of the method: as §3

[18] = qHTS RealTime-Glo MT Cell Viability Assay in HepG2 cells - 0 hour (AID 1224889); further: nearly all actives have a fitted effect of over 50% in size
Summary of the method: as §5

[19] = A CellTox Green Cytotoxicity Assay to monitor cytotoxicity in HepG2 cells - 8 hour (AID 1224890); further: nearly all actives have a fitted effect of over 45% in size
Summary of the method: as §4
On the % scale 0 is the no-effect control and ±100 the full control effect.

Nc1cccc(N)n1
inactive: Potency [1] | Potency [2] | Potency [3] | max response [4] 0.328% and -0.427% | Potency [5] | Potency [6] | Potency [7] | Potency [8] | Potency [9] | Potency [10] | Potency [11] | Potency [12] | Potency [13] | Potency [14] | Potency [15] | Potency [16] | Potency [17] | Potency [18] | Potency [19]

CCCOC(=O)NCCCN(C)C
inactive: Potency [1] | Potency [2] | Potency [3] | max response [4] 3.11% and 1.66% | Potency [5] | Potency [6] | Potency [7] | Potency [8] | Potency [9] | Potency [10] | Potency [11] | Potency [12] | Potency [13] | Potency [14] | Potency [15] | Potency [16] | Potency [17] | Potency [18] | Potency [19]

NC(N)=S
inactive: Potency [1] | Potency [2] | Potency [3] | max response [4] 2.78% and 0.322% | Potency [5] | Potency [6] | Potency [7] | Potency [8] | Potency [9] | Potency [10] | Potency [11] | Potency [12] | Potency [13] | Potency [14] | Potency [15] | Potency [16] | Potency [17] | Potency [18] | Potency [19]

NC1CCCCC1N (stereo unspecified)
inactive: Potency [1] | Potency [2] | Potency [3] | max response [4] -12.3% and -1.05% | Potency [5] | Potency [6] | Potency [7] | Potency [8] | Potency [9] | Potency [10] | Potency [11] | Potency [12] | Potency [13] | Potency [14] | Potency [15] | Potency [16] | Potency [17] | Potency [18] | Potency [19]

NCCNCCNCCN
inactive: Potency [1] | Potency [2] | Potency [3] | max response [4] 2.02% and 3.6% | Potency [5] | Potency [6] | Potency [7] | Potency [8] | Potency [9] | Potency [10] | Potency [11] | Potency [12] | Potency [13] | Potency [14] | Potency [15] | Potency [16] | Potency [17] | Potency [18] | Potency [19]

CCOC(=O)c1ccc(O)cc1
inactive: Potency [1] | Potency [2] | Potency [3] | max response [4] -23.5% and -3.47% | Potency [5] | Potency [6] | Potency [7] | Potency [8] | Potency [9] | Potency [10] | Potency [11] | Potency [12] | Potency [13] | Potency [14] | Potency [15] | Potency [16] | Potency [17] | Potency [18] | Potency [19]

CCCCCC(C)=O
inactive: Potency [1] | Potency [2] | Potency [3] | max response [4] 0.796% and 0.918% | Potency [5] | Potency [6] | Potency [7] | Potency [8] | Potency [9] | Potency [10] | Potency [11] | Potency [12] | Potency [13] | Potency [14] | Potency [15] | Potency [16] | Potency [17] | Potency [18] | Potency [19]

CCCCCNCCCCC
inactive: Potency [1] | Potency [2] | Potency [3] | max response [4] 4.14% and 0.383% | Potency [5] | Potency [6] | Potency [7] | Potency [8] | Potency [9] | Potency [10] | Potency [11] | Potency [12] | Potency [13] | Potency [14] | Potency [15] | Potency [16] | Potency [17] | Potency [18] | Potency [19]

Cc1cc(C)cc(O)c1
inactive: Potency [1] | Potency [2] | Potency [3] | max response [4] 6.28% and 8.82% | Potency [5] | Potency [6] | Potency [7] | Potency [8] | Potency [9] | Potency [10] | Potency [11] | Potency [12] | Potency [13] | Potency [14] | Potency [15] | Potency [16] | Potency [17] | Potency [18] | Potency [19]
